This passage reports INHIBITION results from ChEMBL document CHEMBL4513216, “Probing the Open Global Health Chemical Diversity Library for Multistage-Active Starting Points for Next-Generation Antimalarials” (ACS Infect Dis, 2020).

Out of some 68,000 compounds screened, about 2,700 (4%) showed an effect of 50% or more. The list comes from a sample in which strong results are over-represented; it also holds similar structures and randomly drawn compounds.

The test relates to Plasmodium berghei. Description: Screen against P. berghei liver stage (PbLuc), transformed with Luciferase, at 2uM. The conditions noted are these: tested at 2 uM. The class given is functional, HepG2.
Regarding `O=C1CC(c2ccc(O)cc2)c2c(n3ccsc3nc2=O)N1` (centres undefined), the INHIBITION is reported as 37.87%.
The value for `CCc1ccc(CCC(=O)N2CCOCC2c2ncon2)cc1` (centres undefined) was -45.23%.
On to `O=C(C1CCC1)N1CCCC(c2ccnc(Nc3cnccn3)n2)C1` (centres undefined), for which the INHIBITION turned out to be 57.82%.
For the compound `CCc1[nH]ncc1C(=O)N1CCCC(n2nc(C)nc2C)C1` (centres undefined), the INHIBITION was found to be 54.85%.
On to `CC(C)CN1C[C@@H]2CN(S(=O)(=O)c3cccs3)C[C@@H]2C1=O`, for which the INHIBITION was 29.85%.
`CC(C)N1C(=O)CN(CCCO)CC1(C)C`: the INHIBITION is -4.81%.
On to `CCOC(C)C(=O)N(C)C1CCN(c2ccc(OC)cc2)CC1` (centres undefined), for which the INHIBITION was determined as 73.09%.
Turning to `O=C1CCSCC(C(=O)N2CCN(C3CCCCC3)CC2)N1` (centres undefined), the INHIBITION is 51.94%.
Regarding `CCCn1ncc(CN2C[C@@H]3CCCN3C[C@H]2Cc2ccccc2)c1C`, the INHIBITION turned out to be 37.6%.
For `O=C(CC1CN(Cc2ccccc2)CCO1)Nc1ccsc1` (centres undefined), the INHIBITION came to 19.53%.
As to `CN(C)c1nccc(-c2cnc(N(C)C)[nH]c2=O)n1`, the INHIBITION was 51.32%.
Take `Cc1cc2nc(-c3cn(C4CCNCC4)nn3)[nH]c2cc1C`: the INHIBITION is listed as 28.14%.
As to `O=C([C@H]1CC[C@@H]2[C@@H](CCN2Cc2nccs2)O1)N1CCCCO1`, the INHIBITION is on record as 23.93%.
`Cc1cccc(-c2nc(CN3CC(n4nc(C)cc4C)C3)no2)c1`: the INHIBITION amounted to 51.31%.
On to `CCN1CC2(CC1=O)CN(Cc1ccccn1)CCN(C(C)=O)C2` (centres undefined), for which the INHIBITION turned out to be 28.2%.
On to `Cc1ccccc1N1CCN(C(=O)CC(C)C)CC1`, for which the INHIBITION was 56.49%.
On to `Cc1ccc(CN(C)C(C(=O)O)c2ccc3c(c2)OCO3)o1` (centres undefined), for which the INHIBITION is -39.01%.
As to `Cc1ccc([C@@H]2CN(C(=O)c3cc[nH]c3)C[C@H]2NC(=O)C2CC2)cc1`, the INHIBITION is recorded as -12.67%.
For `CC(=O)NCCNC(=O)Nc1ccc(Br)cc1C(C)C`, the INHIBITION was determined as -34.04%.
For `CC(C)=CCN1CCN(Cc2nccn2C)[C@H]2CS(=O)(=O)C[C@H]21`, the INHIBITION is given as 8.26%.
Consider `CNC(=O)CN1CCCC12CCN(C(=O)c1ccsc1)CC2`, for which the INHIBITION is on record as 24.15%.
With `CC(C)NC(=O)N1CCc2onc(C(=O)Nc3cccnc3)c2C1`, the INHIBITION turned out to be 18.87%.
`CN(C)C(=O)COC1COC2(CCN(c3cnccn3)CC2)C1` (centres undefined): the INHIBITION is recorded as -16.53%.
The value for `Cc1ccccc1C(=O)N1C[C@@H]2C(CN(C)CCc3ccccn3)[C@@H]2C1` (some centres undefined) was 56.21%; that for `Cc1ccc(CC(=O)N2CCCC(c3cc(C(N)=O)[nH]n3)C2)cn1` (centres undefined) was 14.53%.
Regarding `CC(C)(C)c1nc(CN2CCN(C(=O)c3cnccn3)CC2)cs1`, the INHIBITION is 8.5%.
Take `CCCN1CCCn2nc(CNS(=O)(=O)c3cccc(F)c3)cc2C1`: the INHIBITION is recorded as 39.28%.
Take `CCn1nc(C)c(CNC(=O)c2nnc3ccc(OC)cc3n2)c1C`: the INHIBITION is 33.58%.
As to `COCCS(=O)(=O)NC(C)c1ccc(-n2nc(C)cc2C)cc1` (centres undefined), the INHIBITION is -25.82%.
As for `O=C(NCc1ccco1)C1CCCN1Cc1nc(-c2ccco2)no1` (centres undefined), the INHIBITION is recorded as -43.47%.
Consider `N[C@H]1CN(C(=O)c2ccc(Cl)cc2O)C[C@@H]1C1CC1`, for which the INHIBITION was -6.83%.
For the compound `Cc1ncnc2c1CCN(CC(=O)N(C)C)CC2`, the INHIBITION is on record as 18.15%.
As for `CN(C)C(=O)CN1CCC2(COCc3cnc(-c4cccnc4)nc32)C1` (centres undefined), the INHIBITION came out at -55.8%.
For the compound `O=C(Nc1ccc(Cl)cn1)c1nn(C2CCS(=O)(=O)C2)c2c1CCCC2` (centres undefined), the INHIBITION stood at 66.3%.
